From PubChem BioAssay (Tox21)
Inconclusive results are not listed. The source made the active and inactive calls. Unless noted, calls come from the whole dose curve.

What was measured:
[1] = Nuclear factor erythroid 2-related factor 2/antioxidant responsive element (Nrf2/ARE) small molecule agonists: qHTS cell viability counter screen in human keratinocytes (AID 1919968; active = well fitted curve in the direction sought with a large enough effect in the repeat runs; an effect the other way counts as inactive or inconclusive; note: nearly all actives have a fitted effect of over 55% in size)
Outline: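 Seed 1,500 KeratinoSens cells per well, then incubate 5 h at 37 C/5% CO2. Add compounds in DMSO and incubate 23 h. Add CellTiter-Fluor, wait 1 h and read fluorescence.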

[2] = molecular target: Gonadotropin-releasing hormone receptor (Homo sapiens) (UniProt P30968); test: Human gonadotropin-releasing hormone receptor (GnRHR) small molecule agonists, calcium flux assay in GnRHR-HEK293 cells (AID 1920063); note: nearly all actives have a fitted effect of over 35% in size
Sequence of Gonadotropin-releasing hormone receptor (Homo sapiens) (P30968 whole entry, looked up): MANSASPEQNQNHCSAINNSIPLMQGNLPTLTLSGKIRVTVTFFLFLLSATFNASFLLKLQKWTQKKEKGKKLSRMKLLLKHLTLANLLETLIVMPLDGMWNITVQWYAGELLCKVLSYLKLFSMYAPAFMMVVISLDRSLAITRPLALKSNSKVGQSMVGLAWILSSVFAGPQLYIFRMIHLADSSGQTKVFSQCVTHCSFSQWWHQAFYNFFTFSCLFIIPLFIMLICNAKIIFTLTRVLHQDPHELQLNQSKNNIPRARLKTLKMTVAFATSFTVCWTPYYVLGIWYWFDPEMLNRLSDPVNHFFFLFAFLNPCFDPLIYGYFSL
Outline: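 Cells: HEK293 stably expressing human GnRHR. Steps: overnight (18 h) culture, 1 h calcium dye loading at 37 C, compound addition, kinetic fluorescence read at 480/540 nm. Each compound tested at 15 concentrations in triplicate.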

[3] = molecular target: KiSS-1 receptor (Homo sapiens) (UniProt Q969F8); test: Human kisspeptin (KISS1R) small molecule agonists, calcium flux assay in KISS1R-HEK293 cells (AID 1920064; active = well fitted curve in the direction sought with a large enough effect in the repeat runs; an effect the other way counts as inactive or inconclusive)
Sequence of KiSS-1 receptor (Homo sapiens) (Q969F8 whole entry, looked up): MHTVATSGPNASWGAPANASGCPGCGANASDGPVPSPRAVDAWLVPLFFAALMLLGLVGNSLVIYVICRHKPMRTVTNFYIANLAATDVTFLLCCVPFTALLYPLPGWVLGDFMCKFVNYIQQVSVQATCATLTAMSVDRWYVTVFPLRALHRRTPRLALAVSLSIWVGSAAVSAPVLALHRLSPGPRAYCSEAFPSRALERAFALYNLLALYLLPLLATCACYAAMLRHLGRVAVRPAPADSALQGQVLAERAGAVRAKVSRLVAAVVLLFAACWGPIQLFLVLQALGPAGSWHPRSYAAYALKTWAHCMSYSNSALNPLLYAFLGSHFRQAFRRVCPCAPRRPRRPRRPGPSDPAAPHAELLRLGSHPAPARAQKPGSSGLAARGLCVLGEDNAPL
Outline: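 Cells plated and incubated 18 h; dye added, 1 h at 37 C; compounds in DMSO pinned in; signal read at 480/540 nm every second for 3 min. Each compound tested at 15 concentrations in triplicate.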

[4] = G protein-coupled receptor (GPCR) small molecule agonists, calcium flux assay: HEK293 wild type cell line counter screen (AID 1920065)
Outline: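 Counter-screen of the Tox21 10K library for non-specific calcium release: dye-loaded cells received compounds in DMSO and were monitored by kinetic fluorescence (480/540 nm, 3 min). Fifteen concentrations, run in triplicate.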

[5] = p53 small molecule agonists, cell-based qHTS assay with human liver microsomes (AID 1963577);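 note: p53 response element beta-lactamase reporter cells with liver microsomes plus NADPH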
Outline: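 16 h, 37 C exposure of p53RE-bla cells to compounds with human liver microsomes and NADPH (0.5 mg/mL final each); detection via LiveBLAzer mixture, 2 h dark at room temperature.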

[6] = p53 small molecule agonists, cell-based qHTS assay with rat liver microsomes (AID 1963578)
Outline: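 With rat liver microsomes and NADPH present (0.5 mg/mL final each), p53RE-bla cells are treated with compound for 16 h at 37 C. LiveBLAzer detection mixture is then applied for 2 h at room temperature in the dark.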

[7] = p53 small molecule agonists, cell-based qHTS assay with human liver microsomes: qHTS cell viability counter screen (AID 1963579); note: nearly all actives have a fitted effect of over 45% in size
Outline: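 In this multiplexed counter screen, the reporter plates were subsequently treated with CellTiter-Glo so that cell viability, reflected by luminescence, could be recorded for p53RE-bla cells dosed 16 h with compounds under microsomal activation (HLM and NADPH).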

[8] = p53 small molecule agonists, cell-based qHTS assay with rat liver microsomes: qHTS cell viability counter screen (AID 1963580); note: nearly all actives have a fitted effect of over 45% in size
Outline: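 In HCT-116 cells carrying a p53 response element-bla reporter, compounds were metabolically activated in situ by rat liver microsomes with NADPH over 16 h. Cell ATP content then served as the cytotoxicity measure.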

[9] = p53 small molecule agonists, cell-based qHTS assay: qHTS cell viability counter screen (AID 1963581); note: nearly all actives have a fitted effect of over 45% in size
Outline: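 Cells: HCT-116 with p53 response element-driven beta-lactamase. Treatment: 16 h, 37 C, compounds in DMSO. Read: CellTiter-Glo luminescence after 30 min RT.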

[10] = p53 small molecule agonists, cell-based qHTS assay (AID 1963582; active = well fitted activation curve with a large enough effect in the signal ratio in the repeat runs, not every such curve was filed as active; the % refers to the signal ratio)
Outline: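 Quantitative HTS in p53RE-bla cells: after a 5 h settling period, compounds delivered in DMSO were left on cells for 16 h at 37 C, and reporter induction was measured as fluorescence following 2 h substrate loading.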

[11] = molecular target: 5-hydroxytryptamine receptor 2A (Homo sapiens) (UniProt P28223); test: 5-hydroxytryptamine receptor 2A (HTR2A) small molecule agonists, cell-based qHTS assay (AID 1963587); note: nearly all actives have a fitted effect of over 30% in size
Sequence of 5-hydroxytryptamine receptor 2A (Homo sapiens) (P28223 whole entry, looked up): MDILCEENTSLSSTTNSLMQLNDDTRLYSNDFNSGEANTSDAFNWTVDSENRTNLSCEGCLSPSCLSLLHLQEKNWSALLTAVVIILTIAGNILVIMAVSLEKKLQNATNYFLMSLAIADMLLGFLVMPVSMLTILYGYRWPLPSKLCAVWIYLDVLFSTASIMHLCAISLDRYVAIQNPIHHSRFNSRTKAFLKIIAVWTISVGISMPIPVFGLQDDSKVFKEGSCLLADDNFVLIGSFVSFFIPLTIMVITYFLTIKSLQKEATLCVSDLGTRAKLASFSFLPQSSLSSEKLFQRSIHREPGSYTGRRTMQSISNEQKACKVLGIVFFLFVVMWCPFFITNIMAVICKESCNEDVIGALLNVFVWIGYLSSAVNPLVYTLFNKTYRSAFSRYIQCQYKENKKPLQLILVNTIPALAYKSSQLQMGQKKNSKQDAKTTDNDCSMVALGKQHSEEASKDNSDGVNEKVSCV
Outline: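 HTR2A-CHO cells, plated 18 h at 37 C/5% CO2, dye-loaded 1 h at 37 C; compounds in DMSO added by pin tool (agonist mode). Intracellular calcium flux read as kinetic fluorescence on FDSS over 2 min at 1 s intervals.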

[12] = molecular target: Muscarinic acetylcholine receptor M1 (Homo sapiens) (UniProt P11229); test: Cholinergic receptor muscarinic 1 (CHRM1) small molecule antagonists, cell-based qHTS assay (AID 1963588); note: nearly all actives have a fitted effect of over 40% in size
Sequence of Muscarinic acetylcholine receptor M1 (Homo sapiens) (P11229 whole entry, looked up): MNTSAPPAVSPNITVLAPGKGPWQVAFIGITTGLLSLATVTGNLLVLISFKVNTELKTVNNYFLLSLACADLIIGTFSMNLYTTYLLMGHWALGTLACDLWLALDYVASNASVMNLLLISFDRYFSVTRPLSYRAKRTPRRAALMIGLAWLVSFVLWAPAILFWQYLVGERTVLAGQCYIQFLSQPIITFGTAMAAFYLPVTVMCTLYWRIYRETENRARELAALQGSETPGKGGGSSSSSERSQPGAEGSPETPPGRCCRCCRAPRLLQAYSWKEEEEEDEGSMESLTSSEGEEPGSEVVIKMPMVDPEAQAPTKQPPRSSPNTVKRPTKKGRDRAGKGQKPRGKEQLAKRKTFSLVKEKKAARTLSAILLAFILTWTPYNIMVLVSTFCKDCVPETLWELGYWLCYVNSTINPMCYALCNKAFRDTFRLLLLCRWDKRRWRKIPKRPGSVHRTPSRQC
Outline: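 CHRM1-CHO calcium-flux assay, antagonist mode. Cells were seeded 18 h, dye-loaded 1 h at 37 C and given compound for 5 min at RT, then acetylcholine was added at 50nM. FDSS fluorescence was read 3 min; 15 concentrations, three runs.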

[13] = cAMP Responsive Elements (CRE) small molecule agonists, cell-based qHTS assay (AID 1963590)
Outline: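 Agonist mode qHTS in CRE-bla HEK 293T cells: compounds dosed from DMSO for 3 h at 37 C/5% CO2, followed by LiveBLAzer B/G FRET substrate for 2 h at room temperature.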

[14] = cAMP Responsive Elements (CRE) small molecule antagonists, cell-based qHTS assay (AID 1963591; active = well fitted inhibition curve with a large enough effect in the signal ratio in the repeat runs, not every such curve was filed as active; the % refers to the signal ratio)
Outline: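 Antagonist mode: test compounds are co-incubated with the adenylyl cyclase activator NKH477 (0.25 uM final) on CRE-bla HEK293T cells for 3 h at 37 °C, followed by LiveBLAzer substrate loading.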

[15] = molecular target: Beta-2 adrenergic receptor (Homo sapiens) (UniProt P07550); test: Adrenergic beta2 receptor (ADRB2) small molecule agonists, cell-based qHTS assay (AID 1963593);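 note: CHO cells stably overexpressing human ADRB2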
Sequence of Beta-2 adrenergic receptor (Homo sapiens) (P07550 whole entry, looked up): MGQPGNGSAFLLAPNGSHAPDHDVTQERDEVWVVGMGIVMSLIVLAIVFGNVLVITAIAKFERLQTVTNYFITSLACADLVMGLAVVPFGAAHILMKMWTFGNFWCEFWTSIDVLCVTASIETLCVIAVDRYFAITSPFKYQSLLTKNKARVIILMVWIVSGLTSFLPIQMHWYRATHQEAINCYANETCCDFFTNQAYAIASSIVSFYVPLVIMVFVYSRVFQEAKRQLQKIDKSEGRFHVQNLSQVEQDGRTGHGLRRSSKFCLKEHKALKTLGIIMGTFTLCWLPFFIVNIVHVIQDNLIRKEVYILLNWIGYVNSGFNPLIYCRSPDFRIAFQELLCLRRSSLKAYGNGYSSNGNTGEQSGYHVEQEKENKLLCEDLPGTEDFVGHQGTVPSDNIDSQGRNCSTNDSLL
Outline: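 CHO cells stably over-expressing ADRB2 were plated overnight at 37C, then dosed with compounds plus a stimulation mix containing 100uM IBMX and 25uM Ro-20-1724 for 0.5hr at room temperature. cAMP was measured by HTRF competition, 1hr.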

[16] = molecular target: D(2) dopamine receptor (Homo sapiens) (UniProt P14416); test: Dopamine D2 receptor (DRD2) small molecule agonists, cell-based qHTS assay (AID 1963594); note: nearly all actives have a fitted effect of over 35% in size
Sequence of D(2) dopamine receptor (Homo sapiens) (P14416 whole entry, looked up): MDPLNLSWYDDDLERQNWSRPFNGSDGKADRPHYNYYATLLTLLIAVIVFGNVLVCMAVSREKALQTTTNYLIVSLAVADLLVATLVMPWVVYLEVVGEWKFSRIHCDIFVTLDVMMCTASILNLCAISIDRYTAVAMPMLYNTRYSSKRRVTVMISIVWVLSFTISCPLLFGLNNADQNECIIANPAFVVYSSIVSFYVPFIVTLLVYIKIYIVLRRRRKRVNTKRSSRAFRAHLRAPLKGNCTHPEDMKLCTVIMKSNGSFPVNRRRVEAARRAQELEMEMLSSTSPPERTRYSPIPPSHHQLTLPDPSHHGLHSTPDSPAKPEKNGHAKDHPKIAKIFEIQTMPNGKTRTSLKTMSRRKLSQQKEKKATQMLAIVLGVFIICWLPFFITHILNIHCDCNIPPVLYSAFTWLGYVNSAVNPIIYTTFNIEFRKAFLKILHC
Outline: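 HEK293 cells stably expressing DRD2 were cultured 24 h at 37 C, then given Ro20-1724 (0.1 mM final) and compounds for 10 min at room temperature. NKH477 (200nM) was then added for 30 min. cAMP was read by HTRF.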

[17] = molecular target: D(2) dopamine receptor (Homo sapiens) (UniProt P14416); test: Dopamine D2 receptor (DRD2) small molecule antagonists, cell-based qHTS assay (AID 1963595; active = well fitted inhibition curve with a large enough effect in the signal ratio in the repeat runs, with a control signal flat; the % refers to the signal ratio)
Outline: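 HEK293 cells stably expressing DRD2 were preincubated with 0.1 mM Ro20-1724, then with compound for 10 min at room temperature. Cells were stimulated with 200 nM NKH477 plus 12 nM quinpirole for 30 min, and cAMP was read by HTRF.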

[18] = molecular target: 5-hydroxytryptamine receptor 2A (Homo sapiens) (UniProt P28223); test: 5-hydroxytryptamine receptor 2A (HTR2A) small molecule antagonists, cell-based qHTS assay (AID 1963586); note: nearly all actives have a fitted effect of over 45% in size
Outline: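 Antagonist-mode intracellular calcium assay: DOI (4 nM) added after 5 min compound pre-incubation at room temperature to dye-loaded HTR2A-CHO cells. Fluorescence followed for 3 min, sampled every second.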

[19] = molecular target: Muscarinic acetylcholine receptor M1 (Homo sapiens) (UniProt P11229); test: Cholinergic receptor muscarinic 1 (CHRM1) small molecule agonists, cell-based qHTS assay (AID 1963589); note: nearly all actives have a fitted effect of over 35% in size
Outline: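 Agonist-mode qHTS in CHO cells stably carrying human muscarinic M1. Intracellular calcium is tracked by fluorescence every second after compound transfer; each compound runs at 15 concentrations in three independent runs.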

[20] = molecular target: Beta-2 adrenergic receptor (Homo sapiens) (UniProt P07550); test: Adrenergic beta2 receptor (ADRB2) small molecule antagonists, cell-based qHTS assay (AID 1963592); note: series mostly up to about 92 µM; nearly all actives have a fitted effect of over 50% in size
Outline: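 Cells (CHO, stable ADRB2 overexpression) incubated 18-20hr at 37C; compounds added from DMSO; agonist mix (1nM isoproterenol, 100uM IBMX, 25uM Ro-20-1724) added; 0.5hr RT; d2-cAMP and anti-cAMP-cryptate added; 1hr RT; 665/615 nm read.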

Measured: Potency

C=COCCOCCOCCOC=C
inactive: [1] | [2] | [3] | [4] | [5] | [6] | [7] | [8] | [9] | [10] | [11] | [12] | [13] | [14] | [15] | [16] | [17]

OCCCC1CCCCC1
inactive: [1] | [2] | [3] | [4] | [5] | [6] | [7] | [8] | [9] | [10] | [18] | [12] | [19] | [13] | [20] | [15] | [16] | [17]

O=C(O)c1cc(=O)[nH]c(=O)[nH]1
inactive: [1] | [2] | [3] | [4] | [5] | [6] | [7] | [8] | [9] | [10] | [11] | [12] | [19] | [13] | [14] | [20] | [15] | [16] | [17]

COc1nc(N)nc2nc[nH]c12
inactive: [1] | [2] | [3] | [4] | [5] | [6] | [7] | [9] | [10] | [18] | [11] | [12] | [13] | [20] | [15] | [17]

Cc1ccc(-c2ccccc2C#N)cc1
inactive: [1] | [2] | [3] | [4] | [5] | [6] | [7] | [9] | [10] | [18] | [11] | [12] | [19] | [13] | [14] | [20] | [15] | [17]

CCCCc1ncc(/C=C(\Cc2cccs2)C(=O)O)n1Cc1ccc(C(=O)O)cc1
inactive: [1] | [2] | [3] | [4] | [5] | [6] | [7] | [8] | [9] | [10] | [18] | [11] | [19] | [13] | [14] | [20] | [15] | [16] | [17]

Oc1cccc2ccccc12
inactive: [1] | [2] | [3] | [4] | [5] | [6] | [7] | [8] | [9] | [10] | [18] | [11] | [19] | [20] | [16] | [17]

CCCOCCOCCO
inactive: [1] | [2] | [3] | [4] | [5] | [6] | [7] | [8] | [9] | [10] | [18] | [11] | [12] | [19] | [13] | [20] | [16] | [17]
